Sampled rows, rich in hits. Any-hit rate of the full collection: about 10%.
HPGD inh – HPGD (human) dehydrogenase inhibition. P15428. purified HPGD, NADH fluorescence kinetic, PGE2 substrate. Potency, µM, for the others: at the highest dose activity change, negative = inhibition, usual class: inhibitors. actives 4.3% (n = 150,000). AID 894; note: potency is the fitted concentration of half-maximal effect
Target sequence (P15428 whole entry, looked up): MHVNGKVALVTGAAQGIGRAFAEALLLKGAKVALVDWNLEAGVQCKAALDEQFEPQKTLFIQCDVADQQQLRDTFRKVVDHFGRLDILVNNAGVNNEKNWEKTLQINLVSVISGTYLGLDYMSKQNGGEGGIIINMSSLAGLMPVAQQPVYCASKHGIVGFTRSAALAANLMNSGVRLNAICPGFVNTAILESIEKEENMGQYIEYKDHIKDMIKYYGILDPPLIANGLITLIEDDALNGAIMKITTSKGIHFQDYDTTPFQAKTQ
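20 nM HPGD preincubated 15 min at room temperature with compound in 50 mM Tris-HCl pH 8, 0.01% Tween 20. Started with 1 mM NAD+ and 30 uM prostaglandin E2; NADH fluorescence (360/450 nm) read 5 times over 30-s intervals, last minus first.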
Lamin A splicing – LMNA splicing modulation; HeLa LMNA splicing GFP/RFP minigene ratio, 48 h; Potency, µM (doses to about 46.1 µM), for inactives: at the top dose ratio change, negative = inhibition, hits mostly inhibitors; actives 0.01% (n = 200,000); active = well fitted inhibition curve with a large enough effect in the signal ratio, with a control signal flat, not every such curve was filed as active; inconclusive = small, poorly fitted or top-dose-only effect, or effect the other way, or a change in a side signal; the % refers to the signal ratio; note: potency is the fitted concentration of half-maximal effect
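S3 HeLa stable clones carrying a lamin A-EGFP splicing minigene plus DsRed2 were seeded at 600 cells/well in Opti-MEM with 2% FBS, pin-dosed and incubated 48 h at 37°C. Acumen cytometry (488 nm) gave the GFP/RFP total-intensity ratio.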
Luc counter – blocks Kinase-Glo luciferase, a counter-screen artifact | Q27757 | actives 0.28% (n = 200,000) | AID 1379 | Kinase-Glo luciferase, ATP luminescence, 8 min | Potency, µM (top dose mostly 38.3 µM), for inactives: at the highest dose activity change, negative = inhibition, usual class: inhibitors; active = well fitted inhibition curve with a large enough effect; inconclusive = small, poorly fitted or top-dose-only effect; note: potency is the fitted concentration of half-maximal effect; nearly all actives have a fitted effect of over 60% in size
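Luminescence was the read-out, taken after 8-minute incubation at ambient temperature. Luciferase turned over luciferin with 10 uM ATP in imidazole pH 7.2 buffer containing KCl, MgCl2, Tween 20 and BSA.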
ALDH1A1 block – inhibitors of human aldehyde dehydrogenase 1A1 | Purified ALDH1A1, NADH fluorescence, propionaldehyde substrate | AID 1030 | P00352 | Potency, µM (doses to about 75.3 µM), inactives show at the highest dose activity, negative = inhibition, hits mostly inhibitors | actives 7.3% (n = 220,000);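 note: potency is the fitted concentration of half-maximal effect; plate controls were no enzyme wells and a reference inhibitor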
PNC inhibitor – perinucleolar compartment assembly inhibition; PC3M PTB-GFP, PNC prevalence imaging, 16 h; hits give low values; activity change (PNC), negative = inhibition, % at 10 µM; actives 3.1% (n = 140,000);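 active = readout at or below -70, meaning at least 70% loss of cells showing the perinucleolar compartment, a nuclear body marking cancer cells; inconclusive = readout between -30 and a set limit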;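 note: plate controls were DMSO wells for no effect and camptothecin positive control wells for full effect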
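Read-out is percentage of cells bearing a perinucleolar compartment, from automated 20x imaging of fixed, Hoechst-stained PC3M PTB-GFP cells. Cells were seeded 4 h, then exposed 16 h to compound (23 nl of library stock) in duplicate plates.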
IMPase cell inh – IMPase inhibition in cells | P97697 | CHO-M1 cells, IP1 accumulation, HTRF TR-FRET ratio | inhibition (IP1 accumulation), % at 46.1 µM | 120,000 tested, under 10 active; active = well fitted curve in the direction sought with a large enough effect in the signal ratio, not every such curve was filed as active; inconclusive = small, poorly fitted or top-dose-only effect, or a change in a side signal; inactive = no such curve, though single readings can be large or run the other way; the % refers to the signal ratio;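 note: cells stimulated with carbachol in lithium chloride buffer; plate controls were DMSO basal wells for no effect and reference inhibitor wells for full effect; higher means more IMPase inhibition seen as more IP1 and lower FRET ratio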
Target sequence (P97697 whole entry, looked up): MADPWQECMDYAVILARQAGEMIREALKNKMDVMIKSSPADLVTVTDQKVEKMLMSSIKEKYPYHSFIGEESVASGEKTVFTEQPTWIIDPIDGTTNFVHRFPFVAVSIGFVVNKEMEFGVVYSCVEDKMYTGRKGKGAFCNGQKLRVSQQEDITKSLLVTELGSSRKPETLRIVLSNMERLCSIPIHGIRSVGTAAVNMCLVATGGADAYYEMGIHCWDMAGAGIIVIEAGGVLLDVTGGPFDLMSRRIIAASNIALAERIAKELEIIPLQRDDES
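CHO-M1 cells (CHO stably expressing M1 receptor), compound up to 46 uM final, stimulated with carbachol (50 uM as added) in buffer with 50mM LiCl, pH 7.4, 30 min at 37C. Cytosolic IP1 read by TR-FRET; AC50 from Hill fits.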
* hit, by the source's call; ? = inconclusive; . = no result given; [ ] = dose if it differs, or a comment. Unless noted, calls come from the whole dose curve; as a rule, active = well fitted inhibition curve with a large enough effect (not every such curve was filed as active); inconclusive = small, poorly fitted or top-dose-only effect, or another doubt; inactive = no such curve, though single readings can be large or run the other way. Unless noted, % is set by controls: 0 for no effect and ±100 for the full control effect.

SMILES | HPGD inh | Lamin A splicing | Luc counter | ALDH1A1 block | PNC inhibitor | IMPase cell inh
CC(C)(C)c1ccc(S(=O)(=O)Nc2ccc(Cc3ccncc3)cc2)cc1 | -10.6% | ? | -2.0% | 1.12µM* | ? | .
COc1cc2c(cc1/C=C1/NC(=O)N(CC(=O)Nc3ccccc3)C1=O)OCO2 | . | 12.2%[46 µM] | -6.0% | 10.5% | . | .
COc1cccc(-c2nc(-c3ccc4c(c3)NC(=O)CO4)cs2)c1 | . | . | -0.9% | 20µM* | . | .
O=[N+]([O-])c1cc(F)c(N2CCOCC2)cc1N1CCCCC1 | -3.9% | 12.9% | -1.6% | 14.1µM* | 37.8 | 1.0
N#C/C(=C\c1cc(Br)c(O)c(Br)c1)c1nc2ccccc2c(=O)[nH]1 | . | . | . | . | . | -3.1
O=C(COC(=O)C1CC(O)CN1S(=O)(=O)c1ccc(Cl)cc1)c1ccccc1Cl (stereo not given) | -1.7% | 0.3% | -1.2% | 17.8µM* | -21.6 | .
CC(C)CNC(=O)c1ccc(Cl)c(Cl)c1 | 22.4µM* | -2.0% | 1.3% | 10.9% | 12.9 | 0.0
CC1CCCC(C)N1C(=O)c1cc(-c2ccc(Cl)c(Cl)c2)on1 (stereo not given) | 17.8µM* | 9.6% | -1.5% | -18.8% | 86.3 | 9.5
CN1CCN(C(CNC(=O)C(=O)Nc2ccc(F)cc2F)c2ccc3c(c2)OCO3)CC1 (stereo not given) | . | 4.1%[46 µM] | . | . | . | .
CCN(C(=O)CCc1nc(-c2ccc(C)cc2)no1)c1cc(C)ccc1C | . | . | . | . | . | 7.6
COC(=O)CN1C(=O)C2(C(C#N)=C(N)Oc3cc(C)oc(=O)c32)c2ccccc21 (stereo not given) | -16.2% | 3.5% | 1.2% | 6.31µM* | -28.0 | -0.9
Cc1cc(OC(=O)CNC(=O)OC(C)(C)C)c2c(C)cc(=O)oc2c1 | 17.8µM* | ? | -2.8% | 15.8µM* | 16.5 | -15.2
Cc1c(Cl)cccc1NC(=O)c1cc(-c2ccccc2O)n[nH]1 | 12.6µM* | ? | -0.1% | 11.1% | -24.8 | 7.2
O=C(O)C1CC(=O)N(c2ccc(OCc3ccccc3Cl)cc2)C1 (stereo not given) | -11.2% | -11.7% | 1.7% | -3.9% | 6.9 | 4.7
COC(=O)[C@@]1(Cc2ccccc2)[C@H]2c3cc(C(=O)N4CCCC4)n(Cc4cccc5ccccc45)c3C[C@H]2CN1C(=O)c1ccccc1 | -9.1% | . | 1.9% | 0.0% | . | .
CN=C1NN=C(c2cc(C)n(-c3ccc(Cl)cc3)c2C)CS1 | . | -12.2%[46 µM] | -5.8% | 8.91µM* | . | .
CCOCC(=O)Nc1nnc(COc2ccc(Cl)cc2)s1 | 11.2µM* | ? | -3.3% | 3.55µM* | -21.7 | -3.7
COc1cc(O)ccc1-c1nc2ccc(Br)cn2c1Nc1ccccc1C | . | . | . | . | . | 11.4
C[C@@H](Oc1ccc(Oc2cnc3ccc(Cl)cc3n2)cc1)C(=O)O | 17.8µM* | ? | 2.4% | ? | . | .
COc1ccc2c(c1O)-c1ccccc1CCN(C)C2 | . | . | . | -4.7% | . | .
COc1cc(F)c(S(=O)(=O)Nc2c(C)n(C)n(-c3ccccc3)c2=O)cc1OC | . | 18.4%[46 µM] | . | . | . | .
Cc1ccc(NC(=S)Nc2ccc3nc(-c4ccccn4)c(-c4ccccn4)nc3c2)cc1C | -25.8% | -1.9% | -2.0% | 17.8µM* | ? | .
O=C(N/C(=C/c1ccco1)C(=O)N1CCCC1)c1cccs1 | -13.1% | -17.9% | -0.2% | -10.0% | -106.3* | -7.3
COc1ccc(Cl)cc1NC(=O)/C=C\C(=O)O | -3.3% | 2.5% | -1.9% | 0.0% | 1.8 | -1.0
COc1ccc2[nH]c(=O)c(CN(Cc3ccco3)Cc3nnnn3Cc3ccccc3)cc2c1 | ? | 15.3% | 0.2% | ? | -24.2 | 9.0
Cc1ccc(NC(=S)NCCc2ccccc2)nc1 | . | ? | -6.5% | 10µM* | . | .
Cn1c(Cc2cccs2)nnc1SCC(=O)N1CCc2ccccc21 | -9.1% | 4.0% | 3.6% | -7.8% | -2.0 | -2.6
CCCCC/C=C\C\C=C/C=C/C=C/[C@@H](SC[C@H](N)C(=O)O)[C@@H](O)CCCC(=O)O | . | . | . | 10.0% | . | .
Fc1ccccc1NC(=S)NNc1ncc(C(F)(F)F)cc1Cl | -25.3% | -8.7% | -2.7% | 2.24µM* | -16.3 | 2.9

Screening data as filed in PubChem BioAssay.
